Consider nine compounds from PubChem BioAssay (NCI).

Structures are written as SMILES. This is part of a sample that, as a whole, favours compounds with a hit. Of some 83,000 tested, about 20% had one in any assay.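 Compound tested at a single concentration for 48 hours in 96-well plates; a percent growth value below 10 was scored as active.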 Values without a mark were called inactive. Calls of active or inactive are those of the source.

Among the test systems are SR leukemia; RPMI-8226 leukemia; OVCAR-8 ovarian; OVCAR-4 ovarian; SK-OV-3 ovarian; OVCAR-3 ovarian; HS 578T breast; NCI/ADR-RES ovarian; T-47D breast; MDA-MB-435 melanoma; SW-620 colon; MCF7 breast; HCT-116 colon; HCC-2998 colon; KM12 colon; IGROV1 ovarian; BT-549 breast; OVCAR-5 ovarian.
Holding throughout (assay): NCI-60 one-dose screen, 48 h (100 = growth as untreated, 0 = no growth, -100 = all killed)
What all share (conditions): 10 µM unless noted

On to `Cc1nc2sc(C(=O)Nc3ccccc3)c(N)c2cc1C(=O)/C=C/c1ccccc1`, for which the growth was 11.7% with SR leukemia; -33.9% (active) in the assay on RPMI-8226 leukemia; -1.16% (active) with OVCAR-8 ovarian; 4.43% (active) in the assay with OVCAR-4 ovarian; 35.4% in the assay with SK-OV-3 ovarian; -47.5% (active) in the assay with OVCAR-3 ovarian. Further, the growth is 12% with HS 578T breast; -10.7% (active) in the assay with NCI/ADR-RES ovarian; 1.62% (active) in the assay on T-47D breast; -38.2% (active) in the assay with MDA-MB-435 melanoma; -37.6% (active) in the assay on SW-620 colon; 3.7% (active) in the assay on MCF7 breast. Besides, the growth is -66.9% (active) in the assay with HCT-116 colon, -80.5% (active) in the assay with HCC-2998 colon and -42.1% (active) with KM12 colon.

`CN1CCN(Cc2cc(NC(=O)c3cccc(C#Cc4cccc5[nH]nc(N)c45)c3)cc(C(F)(F)F)c2)CC1`: the growth in the assay with SR leukemia was -28.7% (active); in the assay on RPMI-8226 leukemia, 11.2%; with OVCAR-8 ovarian it was 41%; with OVCAR-4 ovarian, 24.8%; in the assay with SK-OV-3 ovarian, 81.6%; in the assay on IGROV1 ovarian, 11.1%. Further, the growth in the assay on OVCAR-3 ovarian was 64.1%; in the assay with HS 578T breast, 22.3%; in the assay with NCI/ADR-RES ovarian it was 50.8%; with T-47D breast, 49%; with BT-549 breast it was 46%; with MDA-MB-435 melanoma, -21.4% (active). Further, the growth is -45.2% (active) with SW-620 colon; -23.4% (active) in the assay with MCF7 breast; -86.8% (active) in the assay with HCT-116 colon; -70.9% (active) with HCC-2998 colon; 13.7% in the assay on KM12 colon.

As for `CC/C(Cc1ccccc1)=C(\c1ccc(OCCN2CCCCCC2)cc1)c1ccc(OC(=O)NCc2ccccc2)cc1`, the growth in the assay with SR leukemia is -21.1% (active); in the assay with RPMI-8226 leukemia, 30.8%; in the assay on OVCAR-8 ovarian, 58.9%; in the assay on OVCAR-4 ovarian, 57%; in the assay on SK-OV-3 ovarian, 88.6%; with IGROV1 ovarian, 63.5%. The growth was 89.8% with OVCAR-3 ovarian; 78.6% with HS 578T breast; 74% with NCI/ADR-RES ovarian; 40.9% with T-47D breast; 81.9% in the assay on BT-549 breast; 79.6% with MDA-MB-435 melanoma. The growth is 64.5% in the assay with SW-620 colon; 13.7% in the assay on MCF7 breast; 2.8% (active) in the assay on HCT-116 colon; 65.2% with HCC-2998 colon; 67.9% in the assay with KM12 colon.

In the case of `CCc1cccc(Sc2cc(C(=O)N3Cc4ccc(OCCN(C)C)cc4C3)ccc2O)c1`, the growth in the assay on SR leukemia is 19.9%; in the assay with RPMI-8226 leukemia, 29.3%; in the assay on OVCAR-8 ovarian, 24.1%; in the assay with OVCAR-4 ovarian, 53.2%; with SK-OV-3 ovarian, 37.7%; with IGROV1 ovarian it was 59.8%. Also, the growth was 67.3% in the assay on OVCAR-3 ovarian; 95.4% in the assay on HS 578T breast; 50.4% in the assay on NCI/ADR-RES ovarian; 37.2% in the assay with T-47D breast; 70.1% in the assay with BT-549 breast; 64.1% in the assay on MDA-MB-435 melanoma. The growth with SW-620 colon is 41.9%; in the assay on MCF7 breast, 24.8%; in the assay on HCT-116 colon, 49.5%; in the assay on HCC-2998 colon it was 75%; in the assay with KM12 colon, 23.5%.

For `CN1CCN(Cc2ccc(NC(=O)c3cncc(C#Cc4cncc5[nH]ncc45)c3)cc2C(F)(F)F)CC1`, the growth is -4.67% (active) in the assay with SR leukemia; 1.42% (active) in the assay with RPMI-8226 leukemia; 18.2% in the assay on OVCAR-8 ovarian; 10.2% with OVCAR-4 ovarian; 8.47% (active) in the assay on SK-OV-3 ovarian; -43.8% (active) in the assay on IGROV1 ovarian. The growth was 15.8% in the assay with OVCAR-3 ovarian; -35.5% (active) in the assay on HS 578T breast; 57.4% in the assay with NCI/ADR-RES ovarian; 23.5% with BT-549 breast; 2.84% (active) in the assay with MDA-MB-435 melanoma; -29.1% (active) with SW-620 colon. Also, the growth in the assay on MCF7 breast was 20.5%; in the assay with HCT-116 colon, 1.91% (active); in the assay on HCC-2998 colon, 6.34% (active); with KM12 colon it was 3.69% (active).

As to `Cc1c2ccccc2nc2c1ccc1cccnc12`, the growth with SR leukemia is 85.9%; in the assay on RPMI-8226 leukemia, 64.8%; with OVCAR-8 ovarian it was 91.7%; in the assay on OVCAR-4 ovarian, 51.7%; in the assay on SK-OV-3 ovarian, 116%; in the assay on IGROV1 ovarian it was 15%. The growth in the assay with OVCAR-3 ovarian is -1.84% (active); with HS 578T breast it was 117%; with NCI/ADR-RES ovarian, 60.9%; in the assay with T-47D breast it was 35.1%; in the assay on BT-549 breast it was 96.3%; in the assay with MDA-MB-435 melanoma, 83%. In addition, the growth was 93% with SW-620 colon; 21.7% with MCF7 breast; 56.2% with HCT-116 colon; 87.3% in the assay with HCC-2998 colon; 78.2% in the assay on KM12 colon.

Take `COC(=O)C1=C(C)NC(C)=C(C(=O)OCC(C)C)C1c1ccccc1[N+](=O)[O-]` (stereo not drawn): the growth with SR leukemia is 20.3%; in the assay with RPMI-8226 leukemia, 53.1%; in the assay on OVCAR-8 ovarian it was 61.6%; in the assay with OVCAR-4 ovarian, 51.8%; in the assay with SK-OV-3 ovarian, 82.7%; in the assay on IGROV1 ovarian it was 56.9%. Further, the growth was 56.5% in the assay with OVCAR-3 ovarian; 112% in the assay with HS 578T breast; 48.8% in the assay with NCI/ADR-RES ovarian; 56.1% in the assay on T-47D breast; 59.5% in the assay on BT-549 breast; 54.8% in the assay with MDA-MB-435 melanoma. Also, the growth in the assay with SW-620 colon was 29.4%; in the assay on MCF7 breast, 72.7%; in the assay on HCT-116 colon it was 30.1%; in the assay with HCC-2998 colon, 83.5%; with KM12 colon, 27.4%.

On to `CCCCCCCCNc1cc2c3c(c1)CCCN3CCC2`, for which the growth in the assay on SR leukemia is 26%; with RPMI-8226 leukemia, 12.3%; in the assay with OVCAR-8 ovarian, 15.8%; with OVCAR-4 ovarian, 35.2%; with SK-OV-3 ovarian it was 10.7%; with IGROV1 ovarian it was 29.7%. Moreover, the growth with OVCAR-3 ovarian was 4.22% (active); with HS 578T breast, 23.3%; with NCI/ADR-RES ovarian it was 70.7%; in the assay with T-47D breast it was 13.4%; in the assay on BT-549 breast, 20%; in the assay on MDA-MB-435 melanoma, 9.1% (active). Also, the growth is 9.22% (active) in the assay with SW-620 colon, 24.3% in the assay with MCF7 breast, 5.39% (active) in the assay with HCT-116 colon and 5.45% (active) in the assay on KM12 colon.

In the case of `O=[N+]([O-])/C(=C\c1ccco1)c1ccccc1Cl`, the growth with SR leukemia is 55.3%; with RPMI-8226 leukemia it was 85.9%; with OVCAR-8 ovarian it was 81.6%; in the assay on OVCAR-5 ovarian, 75.4%; in the assay on OVCAR-4 ovarian, 69.3%; with SK-OV-3 ovarian it was 60.1%. Besides, the growth in the assay with OVCAR-3 ovarian is 77.9%; with HS 578T breast it was 84.8%; in the assay with NCI/ADR-RES ovarian, 85.5%; with BT-549 breast, 9.05% (active); in the assay with MDA-MB-435 melanoma, 75.6%; in the assay on SW-620 colon, 84.1%. Moreover, the growth was 38.4% with MCF7 breast, 11.8% with HCT-116 colon, 94.9% in the assay with HCC-2998 colon and 89.5% with KM12 colon.
